Assay results taken from PMC8384837, “Expanding the binding specificity for RNA recognition by a PUF domain”.

These sequences were tested against PUM1 PUF domain R5-TTR (Homo sapiens, UniProt Q14671 828-1176, C1007T;R1008T;Q1011R) (assay: yeast three-hybrid, YBZ-1, SC-Leu-His + 0.5 mM 3-AT, 4 days). Conditions: tags: N-Gal4 AD-HA kept; label: inside an RPR1-promoter hybrid RNA with tandem MS2 sites; ssRNA.
Summary of the method: (§1)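 The interaction score is the log change in how often each variant appears, from input to selection. Frequencies came from PCR-amplified, Illumina-sequenced repeat regions of Pumilio-1 PUF domain libraries grown in strain YBZ-1 (LexA–MS2 coat fusion, HIS3 reporter) alongside matching RNA elements. Input plates were SC-Leu and selection plates were SC-Leu-His + 0.5 mM 3-AT, each for four days, and the log2 calculation used a pseudocount of 1 where a variant was absent.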

For “GGCUAGAACUAGUGGAUCCCCCGGCGCCCGGCGGCUCGAGCCCGGGUAAGUGUAAAUAGUCUGCAUGCCGCCGGGCGCCAUGCCUGCAGGUCGACUCUAGAAAACAUG”, which binding signal is on record?
The binding signal was 0.63 log2 enrichment (interaction score).

“GGCUAGAACUAGUGGAUCCCCCGGCGCCCGGCGGCUCGAGCCCGGGUAAGUGUUAAUAGUCUGCAUGCCGCCGGGCGCCAUGCCUGCAGGUCGACUCUAGAAAACAUG” was tested. Which binding signal did it give?
The binding signal was 2.44 log2 enrichment (interaction score).

How did the binding signal turn out when “GGCUAGAACUAGUGGAUCCCCCGGCGCCCGGCGGCUCGAGCCCGGGUAAGUGUCAAUAGUCUGCAUGCCGCCGGGCGCCAUGCCUGCAGGUCGACUCUAGAAAACAUG” was run?
Its binding signal is 6.52 log2 enrichment (interaction score).

What follows are sequences tested against PUM1 PUF domain R4-PFA (Homo sapiens, UniProt Q14671 828-1176, N971P;H972F;Q975A) in the same assay as above. Conditions: tags: N-Gal4 AD-HA kept; label: inside an RPR1-promoter hybrid RNA with tandem MS2 sites; ssRNA.
Summary of the method: as §1

For “GGCUAGAACUAGUGGAUCCCCCGGCGCCCGGCGGCUCGAGCCCGGGUAAGUGUACAUAGUCUGCAUGCCGCCGGGCGCCAUGCCUGCAGGUCGACUCUAGAAAACAUG”, which binding signal is on record?
The binding signal was 3.34 log2 enrichment (interaction score).

How did the binding signal turn out when “GGCUAGAACUAGUGGAUCCCCCGGCGCCCGGCGGCUCGAGCCCGGGUAAGUGUAAAUAGUCUGCAUGCCGCCGGGCGCCAUGCCUGCAGGUCGACUCUAGAAAACAUG” was run?
The binding signal was 4.95 log2 enrichment (interaction score).

For “GGCUAGAACUAGUGGAUCCCCCGGCGCCCGGCGGCUCGAGCCCGGGUAAGUGUAUAUAGUCUGCAUGCCGCCGGGCGCCAUGCCUGCAGGUCGACUCUAGAAAACAUG”, which binding signal is on record?
Its binding signal is 4.96 log2 enrichment (interaction score).

These sequences were tested against PUM1 PUF domain R5-RCM (Homo sapiens, UniProt Q14671 828-1176, C1007R;R1008C;Q1011M) in the same assay as above. Conditions: tags: N-Gal4 AD-HA kept; label: inside an RPR1-promoter hybrid RNA with tandem MS2 sites; ssRNA.
Summary of the method: as §1

With “GGCUAGAACUAGUGGAUCCCCCGGCGCCCGGCGGCUCGAGCCCGGGUAAGUGUAAAUAGUCUGCAUGCCGCCGGGCGCCAUGCCUGCAGGUCGACUCUAGAAAACAUG” as the sequence, how does the binding signal read?
Its binding signal is 0.77 log2 enrichment (interaction score).

“GGCUAGAACUAGUGGAUCCCCCGGCGCCCGGCGGCUCGAGCCCGGGUAAGUGUGAAUAGUCUGCAUGCCGCCGGGCGCCAUGCCUGCAGGUCGACUCUAGAAAACAUG” was tested. Which binding signal did it give?
The binding signal was 1.67 log2 enrichment (interaction score).

Which binding signal does the source give for “GGCUAGAACUAGUGGAUCCCCCGGCGCCCGGCGGCUCGAGCCCGGGUAAGUGUCAAUAGUCUGCAUGCCGCCGGGCGCCAUGCCUGCAGGUCGACUCUAGAAAACAUG” here?
Its binding signal is 3.2 log2 enrichment (interaction score).
